SMARCA2 act: increases SMARCA2 function in MMTV reporter cells; hit rate 1% among 370,000; AID 652017; activation, % at 9.1 µM; MG213 cells, MMTV-luciferase reporter, dexamethasone, overnight; in the data active means activation above about 7.8%
DAX1 inh-1: inhibitors of human orphan nuclear receptor DAX1 (NR0B1) | P51843 | HEK293 Gal4-DAX1 luciferase reporter, luminescence | inhibition, % at 6.75 µM | hit rate 0.99% among 340,000;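 active means inhibition above the mean over all tested compounds plus 3 SD, cut at about 4.2% in these data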;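 further: inhibition shows as a rise in luminescence from relieved DAX1 repression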
Target sequence (P51843 207-470 limits assumed): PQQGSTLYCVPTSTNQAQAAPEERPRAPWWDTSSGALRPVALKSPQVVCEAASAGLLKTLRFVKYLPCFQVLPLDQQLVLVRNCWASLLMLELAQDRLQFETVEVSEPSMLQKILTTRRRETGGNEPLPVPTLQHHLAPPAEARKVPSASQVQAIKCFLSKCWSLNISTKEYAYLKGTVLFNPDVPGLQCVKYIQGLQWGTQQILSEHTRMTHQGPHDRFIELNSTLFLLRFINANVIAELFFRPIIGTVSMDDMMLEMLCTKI
ssDAF12 agonist: S. stercoralis DAF-12 activation, primary screen. HEK293 ssDAF-12/GRIP1 lit1-tk-luc reporter, luminescence; % of 3 µM dafachronic acid response. hit rate 1% among 370,000. activation, % at 6.8 µM;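 active means activation above the mean over all tested compounds plus 3 SD, cut at about 0.9% in these data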
DAX1 inh-2: inhibitors of DAX1 repression of SF-1 activated StAR promoter | HEK293T StAR-luciferase reporter, SF-1/DAX-1 repression relief | inhibition, % at 6.8 µM | hit rate 1.1% among 370,000 | AID 652010;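 active means inhibition above the mean over all tested compounds plus 3 SD, cut at about 3.6% in these data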;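 further: higher inhibition means more luminescence from relief of DAX-1 repression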
hgDAF-12 ag: activates the H. glycines DAF-12 receptor ligand-binding domain. activation, % at 6.8 µM. HEK293 GAL4-hgDAF12 UAS-luciferase reporter, agonist luminescence; normalized to butyrate control. hit rate 1.8% among 370,000;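 active means activation above a cutoff set at the mean of all screened compounds plus 3 SD, cut at about 10% in these data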
hcDAF-12 act: activators of H. contortus DAF-12 nuclear receptor; HEK293 hcDAF-12 lit1-tk-luc reporter, luminescence; 0% DMSO, 100% Δ7-dafachronic acid; activation, % at 6.8 µM; hit rate 1.4% among 370,000;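 active means activation above the mean of all tested compounds plus 3 SD, cut at about 5.5% in these data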
Hits are given with their value; i = inactive; nt = no result shown. Hits are enriched below; roughly 4.8% of the tested compounds scored in any of these assays.

SMILES | SMARCA2 act | DAX1 inh-1 | ssDAF12 agonist | DAX1 inh-2 | hgDAF-12 ag | hcDAF-12 act
Cc1ccccc1N(CC(=O)N/N=C/c1ccc(F)cc1)C(=O)c1ccccc1 | i | i | 0.9 | i | i | i
CC1(C)C2CC=C(/C=N/NC(=S)Nc3cccnc3)C1C2 (stereo not given) | i | i | 1.0 | i | i | i
COc1ccc(C(=O)c2c3ccc(OC)cc3[n+]([O-])n2Cc2ccc(C(N)=O)cc2)cc1 | i | i | i | i | i | 6.3
CC(Cn1cnc2ccccc21)C(=O)O (stereo not given) | i | i | i | i | i | i
Cc1cc(C(=O)NNc2ccc(F)cc2F)no1 | i | 7.6 | i | i | i | i
COc1ccccc1-c1nnc(SCC(=O)N2CCCCC2)o1 | i | i | i | i | i | i
Cc1ccc2oc(-c3ccc(NC(=O)c4ccncc4)cc3O)nc2c1 | i | i | i | i | 12.0 | i
Cc1c(C(=O)Nc2nnc(C3CC3)s2)oc2ccccc12 | i | i | i | i | 11 | 6.4
O=C(NCC(=O)N(Cc1cccs1)C(C(=O)NC1CCCCC1)c1ccncc1)c1ccco1 (stereo not given) | i | i | i | i | i | i
Cc1c(C(=O)c2ccccc2)oc2ccc3ccccc3c12 | i | 6.6 | i | i | i | i
CN(CC1CCCN(CCc2ccccc2F)C1)C(=O)c1ccoc1 (stereo not given) | i | i | i | i | i | i
OC1COC(c2ccccc2)OC1C1OC(c2ccccc2)OCC1O (stereo not given) | i | 4.9 | i | i | i | i
Cc1cc(=O)c2ccc3ccccc3c2[nH]1 | i | i | i | i | i | i
Cc1n(-c2ccccc2)c2ccc(Cl)cc2[n+]1CCO | i | i | i | i | 12 | i
Cc1cc(C(=O)COC(=O)c2ccc(O)cc2)c(C)n1-c1ccccc1F | i | i | i | i | i | i
COc1ccccc1CN(C)C(=O)c1cc(C)nc2ccccc12 | i | i | i | i | i | i
CCOC(=O)c1cc(C(C)=O)c(=O)[nH]c1C | i | i | i | i | i | i
COc1ccc(C(=O)COC(=O)CCn2c(C)csc2=O)c(OC)c1 | i | i | i | i | i | i
CC(=O)Nc1cccc(-c2nc3ccccc3s2)c1 | i | i | i | i | 11 | i
COc1ccc(CN(C)CC(=O)c2c(N)n(Cc3ccccc3)c(=O)n(C)c2=O)c(OC)c1 | i | i | i | i | i | i
O=C(C[n+]1ccccc1)Nc1c(Cl)cc(Cl)cc1Cl | i | nt | i | i | i | i
CCOc1ccc(CCN2C(=S)N([C@@H](CC(C)C)CN3CCCC3CN3C(=S)NC[C@@H]3CC(C)C)C[C@@H]2CC(C)C)cc1 (stereo not given in full) | i | i | i | 4.4 | i | i
O=C(O)Cc1sc(Nc2ccc(Cl)cc2)nc1-c1cccs1 | i | nt | i | i | i | 5.8
C/C(=N\NC(=O)C1CCCC1)c1ccc(NC(=O)C(F)(F)F)cc1 | i | nt | i | i | i | i
CCCCc1nc2cc(C(=O)N3CCC[C@H]3CO)ccc2o1 | i | i | i | i | i | i
SMILES | SMARCA2 act | DAX1 inh-1 | ssDAF12 agonist | DAX1 inh-2 | hgDAF-12 ag | hcDAF-12 act
O=C(COc1ccccc1)NNC1=NS(=O)(=O)c2ccccc21 | i | i | i | i | i | i
CC(C)c1ccc(-c2nc3ccccc3s2)cc1 | i | i | i | i | i | i
O=C(CN1C(=O)C2C3C=CC(C3)C2C1=O)Nc1ccc2c(c1)OCCO2 (stereo not given) | i | i | i | i | i | i
O=c1cc(-c2ccc(O)cc2)oc2c(C3OCC(O)C(O)C3O)c(O)c(C3OC(CO)C(O)C(O)C3O)c(O)c12 (stereo not given) | i | i | i | i | i | i
Cc1ccc(S(=O)(=O)c2nc(Nc3ccccc3C#N)sc2Cl)cc1 | i | i | i | i | i | 6.3
CCOc1ccc(C(=O)N/N=C/c2ccccc2[N+](=O)[O-])cc1 | i | i | i | i | 10.5 | i
O=C(Nc1ccc(F)cc1)N1CCc2ccccc2C1 | i | i | i | i | 11 | i
O=C(CCN1C(=O)C2C3C=CC(C3)C2C1=O)Nc1ccccn1 (stereo not given) | 7.8 | i | i | i | i | i
CCOC(=O)CN=C(NS(=O)(=O)c1ccc(Cl)cc1)c1ccccc1 | i | i | i | i | i | i
O=C(COC(=O)c1ccccc1-n1cnnn1)c1ccccc1 | i | i | i | i | i | i
COc1ccc(S(=O)(=O)N(C)C[C@H]2Oc3ccc(NC(=O)c4ccncc4)cc3C(=O)N([C@H](C)CO)C[C@@H]2C)cc1 | i | i | 2.6 | i | i | i
CCOC(=O)c1c(NC(=O)CSc2nnc(C)c(=O)[nH]2)sc(C)c1-c1ccc(C)cc1 | i | 4.6 | i | i | i | i
Cc1ccc([N+](=O)[O-])c2c1C(N1CC(C)OC(C)C1)C(C)(C)O2 (stereo not given) | i | i | 15 | i | i | i
N#C/C(=C(/O)CSc1ncn[nH]1)c1nc2ccccc2[nH]1 | i | i | i | i | i | 6.5
O=C(Nc1ccccc1OC(F)F)C1CC(=O)N(Cc2ccccc2)C1 (stereo not given) | i | i | i | i | i | i
CCCCCCn1cc(CN2CC(N3CCN(CCN(C)C)CC3)CS2(=O)=O)nn1 (stereo not given) | i | nt | i | 3.9 | i | i
COC(=O)c1ccc(C(=O)NC(=S)Nc2nc3c(s2)CCCC3)cc1 | i | i | i | i | i | 6.2
OCCOCCn1c(CCNc2nc(-c3ccc(F)cc3)cs2)nc2cc(C(F)(F)F)ccc21 | i | i | i | i | i | i
O=C(N1CCOCC1)n1cnc2ccccc21 | i | i | i | i | i | i
CCn1nc(C)cc1C(=O)N1CCCC(N2CCN(c3cccc(Cl)c3)CC2)C1 (stereo not given) | i | i | i | i | i | i
Cc1cc(CNC(=O)c2ccc3nc(Cc4ccccc4F)oc3c2)nn1C | i | i | i | i | 12 | i
CC(=O)c1ccc(OC(C)C)c(CSC(=N)N)c1 | i | i | i | i | i | i
Cc1ccc2nc(SCC(=O)Nc3ccc(F)c([N+](=O)[O-])c3)[nH]c2c1 | i | i | i | i | i | i
COc1ccc(NC(=O)CN(C)C(=O)CNC(=O)c2ccc3ccccc3c2)cc1 | i | 4.2 | i | i | i | i
O=C(c1cnn2c(C(F)F)cc(-c3ccccc3)nc12)N1CCSCC1 | i | 4.6 | i | i | i | i
SMILES | SMARCA2 act | DAX1 inh-1 | ssDAF12 agonist | DAX1 inh-2 | hgDAF-12 ag | hcDAF-12 act
COC(=O)NCC(C)OC(=O)Nc1ccc(Cl)cc1 (stereo not given) | i | i | i | i | i | i
Cc1ccc(-c2onc3ccc(C=O)cc23)cc1 | i | i | i | i | 13.0 | i
CCOC(=O)c1ccc2ncc(-c3ccccc3)nc2c1 | i | i | i | 4.3 | i | i
O=C(NCCCN1CCCC1=O)c1cccc(S(=O)(=O)N2CCCCC2)c1 | i | i | i | 4.4 | i | i
Cc1cc(C)cc(-n2ncc3c2CCCC3NC(=O)c2csnn2)c1 (stereo not given) | i | i | i | 4.5 | i | i
N#C/C(=C\c1ccccc1C(=O)O)c1nc2ccccc2[nH]1 | i | 4.4 | i | i | i | i

High-throughput results (PubChem)
